Compound activity as filed in PubChem BioAssay.
Most compounds without a hit are left out; they make up all but 11% or so of the library.
hNpr1 antagonist: Natriuretic polypeptide receptor (hNpr1) antagonism - Primary qHTS | HEK293 hNpr1 GloSensor cGMP, ANP-stimulated luminescence | Potency, µM (doses to about 46.3 µM), for the others: at the highest dose activity change, negative = inhibition, hits mostly inhibitors | 76,000 compounds, 1.6% hits | AID 1347048, 2019; calls by dose curve; also: nearly all actives have a fitted effect of over 60% in size
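HEK293 cells stably expressing human Npr1 and cGMP GloSensor pGS-40F, loaded 2 h with 2% GloSensor reagent, given compound 30 min at room temperature. Luminescence read before and 20 min after 0.1 nM hNppA.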
HEK cytotox: Cytotoxic Profiling in HEK 293 Cell Line of Diverse Libraries Using Quantitative High-Throughput Screening. HEK 293 viability, ATP luminescence (CellTiter-Glo), 48-72 h. 94,000 compounds, 6.6% hits. AID 1345083, 2018. Potency, µM (doses to about 115 µM), without a hit: at the top dose activity change, negative = cytotoxicity, hits mostly inhibitors; also: nearly all actives have a fitted effect of over 60% in size
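HEK 293 cells seeded at 250 cells/well were exposed to compound for 48 or 72 hr at 37 degree Celsius. Viability taken as ATP content by CellTiter-Glo luminescence.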
Luciferase inh: Firefly luciferase inhibition profiling of diverse chemical library using quantitative high-throughput screening; 76,000 compounds, 2.5% hits; Potency, µM (titrated, usually from 115 µM), usual class: inhibitors; purified P. pyralis luciferase, luminescence, biochemical; Luciferin 4-monooxygenase (Photinus pyralis), P08659; AID 1347043, 2019; also: nearly all actives have a fitted effect of over 65% in size
Target sequence (P08659 whole entry, looked up): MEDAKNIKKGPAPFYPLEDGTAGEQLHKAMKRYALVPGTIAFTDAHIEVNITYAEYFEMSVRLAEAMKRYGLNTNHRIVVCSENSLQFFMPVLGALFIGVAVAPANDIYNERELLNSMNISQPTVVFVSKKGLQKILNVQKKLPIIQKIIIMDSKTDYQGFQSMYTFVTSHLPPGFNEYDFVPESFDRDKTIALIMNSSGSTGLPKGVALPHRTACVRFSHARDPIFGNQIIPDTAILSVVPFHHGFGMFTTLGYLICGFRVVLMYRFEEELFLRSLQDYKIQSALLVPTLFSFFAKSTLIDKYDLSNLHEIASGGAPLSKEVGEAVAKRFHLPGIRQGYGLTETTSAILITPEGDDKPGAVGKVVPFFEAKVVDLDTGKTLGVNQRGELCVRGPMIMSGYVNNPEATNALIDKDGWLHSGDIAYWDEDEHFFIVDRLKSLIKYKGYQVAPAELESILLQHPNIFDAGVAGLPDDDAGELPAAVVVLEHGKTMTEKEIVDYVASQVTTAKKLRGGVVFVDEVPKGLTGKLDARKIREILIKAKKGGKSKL
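Biochemical qHTS: compound (6-point titration) added to 10uM D-luciferin plus 10uM ATP in Tris acetate pH 7.5 buffer with Mg, Tween-20 and BSA, then purified enzyme at 10nM; light output imaged.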
NIH3T3 tox: Cytotoxic Profiling in NIH 3T3 Cell Line of Diverse Libraries Using Quantitative High-Throughput Screening; Potency, µM (titrated, usually from 96.7 µM), for inactives: top-dose activity change, negative = cytotoxicity, hits mostly inhibitors; 94,000 compounds, 4.3% hits; NIH 3T3 viability, CellTiter-Glo ATP luminescence, 48-72 h; also: nearly all actives have a fitted effect of over 55% in size
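Cells were seeded at 400 per well, treated with pin-transferred compound, and kept 48 or 72 hr at 37 °C before CellTiter-Glo addition and luminescence imaging of cellular ATP.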
* = called active by the depositor; i = inactive; ? = inconclusive; . = not tested or not shown; ! = not confirmed by another sample; [ ] = remark or other dose. Unless noted, calls follow the shape of the dose curve; as a rule, active = well fitted curve in the direction sought with a large enough effect; inconclusive = small, poorly fitted or top-dose-only effect, or another doubt; inactive = no such curve, though single readings can be large; an effect the other way counts as inactive or inconclusive. % is scaled to controls: 0 for no effect and ±100 for the full control effect; potency is read from the fitted curve at half-maximal effect.

SMILES	hNpr1 antagonist	HEK cytotox	Luciferase inh	NIH3T3 tox
COc1ccc(Nc2nccc3c(=O)cc(N4CCOCC4)oc23)cn1	9.4%[70.6 µM]	-31.9%[172 µM]	i	89.1µM*
O=c1c2nc(-c3ccsc3)ccc2ncn1-c1ccc(F)cc1F	-0.9%[70.6 µM]	100µM*	i	44.7µM*
O=C(NCc1ccccc1)c1ccccc1OC1CN(Cc2cccc(C(F)(F)F)c2)C1	.	25.1µM*	.	12.6µM*
O=C(Nc1ccc(Cl)cc1)N1CCC2(C1)C(=O)N(CCc1ccccc1)c1ccccc12 (stereo not drawn)	-11.2%	31.6µM*!	i	?
Fc1cccc(-c2cc3c(cn2)CN(Cc2ccncc2)CCN3)c1	-23.3%[70.6 µM]	?	39.8µM*	-23.3%[138 µM]
COC(=O)N1CCC(C(=O)N2CCC(c3nc4ncccc4[nH]3)CC2)CC1	.	i	.	i
Cc1ccc(-c2cc3c(=O)n(CCNC(=O)C4CCCCC4)ccn3n2)cc1C	-5.2%	-1.3%	0.631µM*	0.3%
COc1ccccc1-c1ccc2ncc(Nc3cccc(O)c3)n2n1	1.0%[70.6 µM]	?	?	?
CN1C(=O)[C@H]2CN(Cc3ccc(C#N)cc3)C[C@H]2C1=O	-1.5%	8.1%	i	i
COc1ccc(-c2cnc([C@@H]3COCCN3Cc3nc4ccccc4n3C)[nH]2)cc1	?	?	i	?
Cn1ncc2c(C(=O)NCc3cccc(C(F)(F)F)c3)cc(-c3ccc(C(F)(F)F)cc3)nc21	.	-7.2%	.	-1.7%
O=C1CC2(CCN(C(=O)C3CCN(C(=O)Cc4cccc(Cl)c4)CC3)CC2)Oc2ccccc2N1	.	39.8µM*	.	?
COc1ccc(CN2CCN(c3ccnc(C)n3)CC2CCO)c(C)c1C (stereo not drawn)	4.3%	?	i	-13.2%
COc1cccc(-c2nnnn2[C@H]2CO[C@H]3[C@@H]2OC[C@@H]3NC(=O)c2ccc(N(C)C)cc2)c1	15.8µM*	?	?	?
COc1ccc(-c2cc(N3CCCN(C(=O)c4ccccc4OC)CC3)n[nH]2)cc1	-1.9%	-25.8%	i	-22.5%
COc1ccccc1-c1ccc(CN2CCN(c3ccc(Cl)nn3)C(=O)C2)cc1	-2.4%	-13.7%	i	-13.8%
CCOc1ccc2c(n1)CCN(C(=O)C1CCOCC1)C2	-1.5%	23.3%	i	-8.0%
CN(Cc1ccc(F)cc1)c1ccc2ncc(Nc3cccc(O)c3)n2n1	?	63.1µM*	i	?
CCc1nc(NC(c2ccccc2)c2ccco2)c2cnn(C)c2n1 (stereo not drawn)	-3.7%	39.8µM*	i	?
COc1ccc(-c2cc(N3CCCN(C(=O)Cc4cccc(F)c4)CC3)n[nH]2)cc1	0.0%	39.8µM*	i	?
COc1ccc(C(=O)N2CCN(c3nccc(Nc4ccccc4OC)n3)CC2)cc1	.	39.8µM*	.	?
Fc1ccc(-c2ccc3ncc(Nc4ccc(Cl)cn4)n3n2)cc1	-23.2%[70.6 µM]	100µM*	i	100µM*
c1ccc(Cn2cc(CN3CCCOCC3)c(-c3cc4ccccc4o3)n2)cc1	1.4%	?	35.5µM*	?
Cc1nc(CN2C[C@H](C(=O)Nc3ccccc3)C[C@@H]2c2ccc(F)cc2)cs1	0.2%[70.6 µM]	70.8µM*	i	?
CC(C)NC(=O)C1CCCN(Cc2cccc(-c3ccsc3)c2)C1 (stereo not drawn)	.	44.7µM*	.	?
SMILES	hNpr1 antagonist	HEK cytotox	Luciferase inh	NIH3T3 tox
OCC1(Cc2ccc(F)cc2F)CCCN(c2cnc3ccccc3n2)C1 (stereo not drawn)	?	39.8µM*	i	?
COc1cccc(C2CCN(C(=O)c3cn(CCc4ccccc4)nn3)C2)c1OC (stereo not drawn)	0.3%	?	i	?
O=C(NC1CCNCC1)C1CCCN(c2nc(-c3ccccc3)nc3c2CCC3)C1 (stereo not drawn)	-0.4%	?	i	39.8µM*
O=C(c1ccoc1)N1CCC(Oc2cccnc2)C1 (stereo not drawn)	-4.1%	-0.2%	i	i
Cc1cc(C(=O)N2CC[C@H](NS(=O)(=O)c3cn(C)cn3)C[C@H]2C(=O)N[C@@H](Cc2cccs2)C(N)=O)n(C)n1	4.3%	i	i	0.1%
Cc1noc2c(NCCCn3ccnc3)cc(-c3ccccc3)nc12	3.4%[70.6 µM]	?	i	11.2µM*
COc1cccc2sc(NC(=O)c3ccc4c(c3)OCCN(C3CCC3)C4)nc12	?	31.6µM*	?	?
N#Cc1ccc(CN2CCn3c(nnc3-c3cccnc3)C2)cc1	.	i	.	2.1%
CCc1ccc(NC(=O)c2ccc3c(c2)N(CC)C2CCCCN2C3=O)cc1 (stereo not drawn)	-9.3%	25.1µM*	?	?
CC1=NS(=O)(=O)N(C)C=C1C(=O)OCc1nc(-c2ccccc2Cl)no1	-8.1%	?	i	-21.8%
Cc1ccc(C)c(C(=O)N[C@@H]2CN(Cc3ccccn3)C[C@H]2CN(C)C)c1	-3.9%	79.4µM*	i	-3.2%
COc1ccc(NC(=O)N[C@H]2CO[C@H]3[C@@H]2OC[C@@H]3n2nnnc2-c2ccc3c(c2)OCO3)cc1	-0.4%	?	i	?
Cc1ccc(CNC(=O)c2ccc(-c3ccc(N4CCCCC4)nc3)cc2)o1	-15.1%	?	14.1µM*	-9.9%
CCn1ccc(C(=O)N2c3ccccc3CC2c2nc(C(C)C)no2)n1 (stereo not drawn)	-11.5%	?	39.8µM*	-15.9%
COc1cccc(-c2cc(C3CCN(S(=O)(=O)c4ccc(C#N)cc4)CC3)[nH]n2)c1	?	28.2µM*	i	28.2µM*
C=CCOCC(O)CN1CCC(=O)N(Cc2ccccc2)Cc2cc(F)ccc21 (stereo not drawn)	.	?	.	-29.1%
COc1ccc(C(=O)N2CCC(Oc3ccc(-c4noc(C5CC5)n4)cc3)C2)cn1 (stereo not drawn)	.	35.5µM*	.	?
Cc1ccc2oc([C@H]3CCN(Cc4ccccn4)C3)nc2c1	-16.7%[70.6 µM]	?	?	?
CN1C(=O)C2(CCN(C(=O)c3ccc(C(F)(F)F)cc3)C2)c2ccccc21 (stereo not drawn)	27.3%	?	i	-23.4%
COc1ccc2[nH]c(C[C@@H]3C[C@@H](C(C)C)[C@H](CN(Cc4ccccn4)Cc4ccccn4)C=C3C)nc2n1	-12.7%	?	i	?
COc1cccc(-c2ccc(NC(=O)C3CCCN3C(=O)CNC(C)=O)cc2)c1 (stereo not drawn)	-0.3%	?	i	-29.3%
CC(C)(C)c1nnc2n1C(C(=O)NCCc1ccc(Cl)cc1)CC2 (stereo not drawn)	.	-0.5%	.	-1.3%
